Out of some 200,000 compounds screened, about 860 (0.43%) were called active. For the sample, actives were picked, then their nearest neighbours and some compounds at random. A number with no mark means an inactive call. The call rests on the fitted dose curve; in most records, active means well fitted inhibition curve with a large enough effect; inconclusive means small, poorly fitted or top-dose-only effect; inactive means flat fitted curve, though single readings scatter.

In PubChem BioAssay AID1478 (National Center for Advancing Translational Sciences (NCATS), 2009) one finds Potency and max response, negative = inhibition data, which are given here for 45 molecules.
Potency means the concentration at half of the fitted maximal effect.

The experiment deals with Cruzipain (Trypanosoma cruzi) (UniProt P25779). The experiment can be described thus: qHTS Assay for Promiscuous and Specific Inhibitors of Cruzain (with detergent). Further: nearly all actives have a fitted effect of over 40% in size. To be noted: purified cruzain, Z-FR-AMC fluorescence, 0.01% Triton. The method, then: Cruzain (3.4.22.51) is a cysteine protease from the tropical parasite Trypanosoma cruzi. Dual qHTS experiment was performed against the NCGC compound collection in order to 1) identify novel inhibitors of the enzyme and 2) profile the compound collection for promiscuous inhibitors operating via colloidal aggregation (by performing detergent-free and detergent-containing comparison screens). Cruzain was assayed by the use of fluorogenic coumarin-based substrate Z-FR-AMC: proteolytic cleavage releases AMC, whose fluorescence is measured at 360 nm excitation and 450 nm emission. Purified cruzain was supplied by the labs of Prof. James McKerrow and Brian Shoichet, UC San Francisco.
Sequence of Cruzipain (Trypanosoma cruzi) (P25779 123-467 limits assumed): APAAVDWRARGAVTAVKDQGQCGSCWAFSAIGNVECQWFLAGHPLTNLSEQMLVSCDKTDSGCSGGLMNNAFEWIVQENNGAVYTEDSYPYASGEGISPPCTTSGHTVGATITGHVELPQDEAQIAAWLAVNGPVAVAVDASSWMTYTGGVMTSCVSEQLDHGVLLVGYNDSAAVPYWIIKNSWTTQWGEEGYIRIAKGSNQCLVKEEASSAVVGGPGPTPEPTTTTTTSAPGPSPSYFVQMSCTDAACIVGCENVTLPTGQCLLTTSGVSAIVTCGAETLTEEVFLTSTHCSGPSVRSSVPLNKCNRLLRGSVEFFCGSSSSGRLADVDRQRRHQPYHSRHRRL
This assay had 0.01% Triton X-100 concentration. See also releated assay "qHTS Assay for Promiscuous and Specific Inhibitors of Cruzain (without detergent)" with 0.00005% Triton X-100.
See following references for additional details:
Assay Provider: Shoichet, Brian; University of California, San Fancisco
Screening Center PI: Austin, C.P.
Screening Center: NIH Chemical Genomics Center [NCGC]
Buffer: 100 mM Sodium Acetate, pH 5.5, 5 mM DTT, Triton X-100 concentration: 0.01%.
Buffer in columns 3 and 4 as negative control (no enzyme).
Substrate solution: 2 uM final concentration of Z-FR-AMC (catalog number I-1160, Bachem) dispensed throughout the plate.
Enzyme: 1.5 nM Cruzain final concentration in columns 1, 2, 5-48. Column 1 is neutral (100% activity). Column 2 contained titration of covalent inhibitor K11777, starting concentration 1 mM, then 1:2 dilution in duplicate).
Three uL of enzyme or buffer were dispensed to 1536-well Greiner black solid bottom plates. Compounds and controls (23 nL) were transferred via Kalypsys PinTool. The plates were incubated for 15 min at room temperature, and then 1 uL of substrate solution was added to start the reaction. The plates were immediately transferred to and read 4 times every 30 seconds for 2 min on ViewLux High-throughput CCD imager (Perkin-Elmer) using 360 nm excitation and 450 nm emission fluorescence protocol. The fluorescence intensity difference between the third and the first time points (time lapse of 60 seconds) was used to compute reaction progress.
Consider `COc1cc(NC(=S)NCCSc2ccc(C)cc2)cc(OC)c1`, for which the Potency is 2 µM (active).

For `Cc1ccc(-n2ncc3c(NCCCn4ccnc4)ncnc32)cc1Cl`, the max response, negative = inhibition is -0.0419%.

`Cc1cccc(C(=O)NCCCN2CCCC2=O)c1`: the max response, negative = inhibition was 6.06%. `Cc1cc(=O)c2cc(C(=O)Nc3cccc(C)c3C)ccc2[nH]1`: the max response, negative = inhibition is -3.15%. `Cc1c(C(=O)N(C)C)sc2c1c(=O)n(-c1ccc(F)cc1)c(=O)n2CC(=O)N(C)c1ccccc1`: the max response, negative = inhibition is 1.44%. For the molecule `Clc1ccccc1-c1cc(NCCN2CCOCC2)ncn1`, the max response, negative = inhibition was 0.682%.

For the molecule `Cc1cccc(NC(=O)CSc2ncc(-c3ccccc3)[nH]2)c1C`, the max response, negative = inhibition was -4.22%.

For `CCc1nc(-c2cc(S(=O)(=O)N3CCN(c4ccc(OC)cc4)CC3)ccc2OC)no1`, the max response, negative = inhibition was -3.17%. For `CCOc1ccc(CNC(=O)c2cc(=O)[nH]c3ccc(S(=O)(=O)N4CCCCC4)cc23)cc1`, the max response, negative = inhibition is 0.425%. On the same count and under the same terms, the same measure for `O=C(CSc1nc2nccnc2c(=O)n1CCc1c[nH]c2ccccc12)Nc1ccccc1F`: -2.4%; for `COC(=O)C(C)N(C#N)c1nc(C)nc(C)n1` (stereo not given): 4.3%. The same measure, in the same setting: the same measure for `CCOc1ccccc1NC(=O)CCn1cnnn1`: 2.1%; for `Cc1ccc2nc(/C(C#N)=C/c3ccc(-c4ccc(C(=O)OC(C)C)cc4)o3)[nH]c2c1`: -3.11%.

As for `Cc1cccc(C(=O)NCCc2nc3ccccc3n2Cc2ccccc2Cl)c1`, the Potency was 8.91 µM (active).

For the molecule `COC(=O)c1ccc(Cn2c(SCC(=O)N(C)c3ccccc3)nc3ccccc32)cc1`, the max response, negative = inhibition was -5.82%.

In the case of `Cc1ccc(-c2cn3c(n2)sc2cc(C(=O)NCc4cccs4)ccc23)c(C)c1`, the max response, negative = inhibition was -2.89%.

Consider `COC(=O)c1ccccc1NC(=O)c1cc(-c2ccccc2O)no1`, for which the max response, negative = inhibition is -8.5%. Still for that read-out and setting: the same measure for `Cc1nnnn1/C(=C\c1ccccc1)C(=O)OCC(=O)N1CC2(C)CC1CC(C)(C)C2` (stereo not given): -0.133%. As to `Cc1ccc(-c2c3c(=O)n(C)c(=O)n(C)c3cn2-n2cnnc2)cc1`, the Potency is 10 µM (active). `CCn1c(=N)c(C(=O)NCCCOC)cc2c(=O)n3cccc(C)c3nc21`: the Potency is 31.6 µM (active). With `CCn1c(=N)c(S(=O)(=O)c2ccc(F)cc2)cc2c(=O)n3ccccc3nc21`, the Potency is 22.4 µM (active). Take `O=C(Nc1cc(C(F)(F)F)ccc1Cl)c1nc2ccccc2nc1N1CCCCC1`: the max response, negative = inhibition was 2.61%. In the case of `Cc1cccc(CNC(=O)c2cnc3sc(N4CCCCC4)nn3c2=O)c1`, the max response, negative = inhibition is 3.23%.

Take `COc1cccc(-c2cc(C(=O)Nc3ccc(C)cc3)[nH]n2)c1`: the max response, negative = inhibition is -0.83%.

As for `COC(=O)c1scc(-c2ccc(C)cc2)c1S(=O)(=O)Nc1cc(Cl)c(OC)cc1OC`, the max response, negative = inhibition is -7.07%. Still for that read-out and setting: the same measure for `Cc1ccc(C)c(Cn2c(CCCNC(=O)C3CCCCC3)nc3ccccc32)c1`: -3.31%. Take `O=C(/C=C/c1ccccc1)c1ccoc1`: the max response, negative = inhibition is -1.4%. As for `c1ccc(CSc2nnc(-c3ccco3)c(-c3ccco3)n2)cc1`, the Potency is 14.1 µM (active). Consider `CCC(=O)NCCc1nc2ccccc2n1CC`, for which the max response, negative = inhibition was 4.89%. On to `O=C(NCc1ccccc1)C(=O)NCC(c1ccco1)S(=O)(=O)c1ccc(Cl)cc1` (stereo not given), for which the max response, negative = inhibition is -1.1%.

In the case of `COc1ccc(Cc2nc3ccc(C(=O)NCc4ccc(OC)cc4OC)cc3o2)cc1`, the max response, negative = inhibition is -5.34%. On the same count and under the same terms, the same measure for `COc1ccccc1NC(=O)CCC(=O)N1CC(C)Oc2ccc(C)cc21` (stereo not given): -2.9%; for `Cc1nn(C(=O)c2c(F)cccc2F)c(C)c1S(=O)(=O)N1CCOCC1`: 0.43%; for `CC(=O)CCC(=O)c1ccc2ccccc2c1`: -3%. Take `COc1ccc(OC(C)C(=O)NCCc2nc3ccccc3[nH]2)cc1` (stereo not given): the max response, negative = inhibition was -6.04%. On the same count and under the same terms, the same measure for `CC(=O)c1cccc(Nc2ccc3cc(S(=O)(=O)N4CCC(C)CC4)ccc3n2)c1`: -2.76%. Take `CCCn1c(-c2ccc(F)cc2)nc2c(NCC3CCCN3CC)nc(C)nc21` (stereo not given): the max response, negative = inhibition is -1.1%. The same measure, in the same setting: the same measure for `COC(=O)c1sccc1S(=O)(=O)N(CC(=O)Nc1ccc(C)c(F)c1)c1ccc(C)c(C)c1`: -3.08%. In the case of `COc1ccc(Cn2c(=O)c3oc4ccccc4c3n(CC(=O)Nc3ccc(F)cc3F)c2=O)cc1`, the max response, negative = inhibition is -0.479%. Consider `COc1ccc2[nH]c3c(c2c1)CCN(C(=O)CCC1CCCC1)C3c1ccc(F)cc1` (stereo not given), for which the max response, negative = inhibition was 7.03%.

Regarding `CCCn1c(=N)c(C(=O)NCc2ccccc2)cc2c(=O)n3cccc(C)c3nc21`, the max response, negative = inhibition is -0.842%. For `COc1cc(OC)c(NC(=O)c2cc(S(=O)(=O)N3CCCC3)cn2C)cc1Cl`, the max response, negative = inhibition was -0.944%. Same read-out and setting: the same measure for `CC(=O)N1CCCc2cc(S(=O)(=O)N3CCC(C(=O)NC4CCCCC4)CC3)ccc21`: -0.0735%; for `O=C(NCC1CCCO1)/C(=C\c1ccco1)NC(=O)c1ccccc1` (stereo not given): -1.92%. On to `CCN1CCN(C(c2ccc(C)cc2)c2c(O)cc(C)n(Cc3ccco3)c2=O)CC1` (stereo not given), for which the max response, negative = inhibition was 0.51%.
